Measured values taken from the supplement of paper PMC10849652.
Of roughly 8,800 targets only a part is listed; those with a hit were picked by preference. About 0.5% of all pairs of compound and target were hits.

How the values were obtained:
Assay in all cases: log2 fold change, soluble protein after heating vs DMSO (PISA); higher = thermal stabilisation; K562 lysate, 10 uM; active = over 0.2 and 3.5 SD of the protein, either way, in both replicates (recomputed)
[1] = compound: C1=CC=C(C=C1)[C@H](COC2=CC3=C(C=C2)NC(=O)N3)NC(=O)C4=CC=CN(C4=O)CC5=CC(=C(C=C5)F)F
In short: (§1)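 K562 pellets were dounce-homogenised in PBS pH 7.4 with 1 mM MgCl2, and the crude extract at 1 mg/mL protein was treated with 10 μM compound for 30 min. Aliquots were heated for 3 min across 48°C-58°C, pooled, and brought to 0.5% NP-40 at 4°C; soluble protein was the supernatant after 21,000xg for 90 min. Soluble protein was quantified by TMTpro 16plex LC-MS/MS with channel sums equalised, and reported as log2 fold change in thermal stability against DMSO controls, with values from duplicates.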

[2] = compound: CC1=C(SC2=C1C(=N[C@H](C3=NN=C(N32)C)CC(=O)N)C4=CC=C(C=C4)Cl)C
In short: as §1

[3] = compound: CC1=C2C(=CC=C1)N=C(N(C2=O)C3=CC=CC=C3C)CN4C=NC5=C(N=CN=C54)N
In short: as §1

[4] = compound: Cc1sc2c(c1C)C(c1ccc(Cl)cc1)=N[C@@H](CC(=O)OC(C)(C)C)c1nnc(C)n1-2
In short: as §1

[5] = compound: c1ccc([C@@H]2C[C@H]2NC2CCNCC2)cc1
In short: as §1

Measured: log2 fold change

PRIMPOL (UniProt Q96LW4)
inactive: [1] 0.009 | [2] 0.009 | [3] -0.015 | [4] -0.024

PRC1 (UniProt O43663)
inactive: [1] 0.089 | [2] 0.037 | [3] 0.026 | [4] 0.03 | [5] 0.043

POLR2M (UniProt P0CAP2)
inactive: [1] 0.026 | [2] -0.005 | [3] 0.025 | [4] 0.024 | [5] 0.005

PTPN2 (UniProt P17706)
UniProt P17706, sequence (P17706 whole entry, looked up): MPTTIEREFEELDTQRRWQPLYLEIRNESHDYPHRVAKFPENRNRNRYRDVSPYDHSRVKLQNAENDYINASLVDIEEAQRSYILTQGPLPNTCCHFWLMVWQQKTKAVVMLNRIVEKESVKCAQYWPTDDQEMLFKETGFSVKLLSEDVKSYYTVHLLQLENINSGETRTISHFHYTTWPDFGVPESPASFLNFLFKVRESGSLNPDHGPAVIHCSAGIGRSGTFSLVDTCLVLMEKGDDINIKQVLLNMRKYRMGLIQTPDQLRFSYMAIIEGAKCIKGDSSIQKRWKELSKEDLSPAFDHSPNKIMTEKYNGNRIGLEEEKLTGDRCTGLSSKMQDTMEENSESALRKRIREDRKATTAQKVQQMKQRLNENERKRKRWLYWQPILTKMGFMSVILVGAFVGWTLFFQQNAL
inactive: [1] -0.031 | [2] 0.017 | [3] 0.023 | [4] 0.007 | [5] 0.012

PRKACA (UniProt P17612)
inactive: [1] 0.029 | [2] 0.019 | [3] 0.008 | [4] -0.013 | [5] -0.245

PCLAF (UniProt Q15004)
inactive: [1] 0.053 | [2] 0.016 | [3] -0.037 | [4] -0.059 | [5] -0.039

PUM1 isoform 3 (UniProt Q14671)
inactive: [1] -0.057 | [2] 0.048 | [3] 0.024 | [4] -0.003 | [5] 0.054

PRKRA (UniProt O75569)
UniProt O75569, sequence (O75569 whole entry, looked up): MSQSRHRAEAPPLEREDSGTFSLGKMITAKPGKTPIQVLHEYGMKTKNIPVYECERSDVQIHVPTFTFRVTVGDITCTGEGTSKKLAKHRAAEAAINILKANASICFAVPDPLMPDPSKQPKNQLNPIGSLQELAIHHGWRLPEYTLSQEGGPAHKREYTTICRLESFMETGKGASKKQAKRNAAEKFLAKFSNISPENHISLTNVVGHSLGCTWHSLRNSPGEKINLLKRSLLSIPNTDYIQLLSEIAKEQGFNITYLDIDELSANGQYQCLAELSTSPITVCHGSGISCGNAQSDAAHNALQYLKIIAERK
inactive: [1] -0.002 | [2] 0.027 | [3] 0.031 | [4] 0.029 | [5] 0.036

PIK3R2 (UniProt O00459)
inactive: [1] 0.002 | [2] -0.058 | [3] 0.272 | [4] 0.024 | [5] -0.007

POLR2F (UniProt P61218)
inactive: [1] 0.013 | [2] -0.105 | [3] -0.163 | [4] 0.381 | [5] 0.359

PPP2CA (UniProt P67775)
UniProt P67775, sequence (P67775 whole entry, looked up): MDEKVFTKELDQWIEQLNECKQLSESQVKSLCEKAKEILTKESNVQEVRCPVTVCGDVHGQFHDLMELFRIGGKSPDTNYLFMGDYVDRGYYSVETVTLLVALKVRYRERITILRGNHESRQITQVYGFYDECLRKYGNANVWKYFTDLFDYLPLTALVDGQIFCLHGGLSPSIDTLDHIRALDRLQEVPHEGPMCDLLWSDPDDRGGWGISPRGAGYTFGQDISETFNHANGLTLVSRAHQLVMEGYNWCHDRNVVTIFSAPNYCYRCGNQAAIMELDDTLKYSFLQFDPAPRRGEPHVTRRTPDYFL
inactive: [1] -0.108 | [2] 0.037 | [3] 0.037 | [4] 0.092 | [5] -0.092

PCBP2 (UniProt F8W0G4)
inactive: [1] 0.16 | [2] 0.052 | [3] 0.043 | [4] 0.103

PICALM (UniProt Q13492)
inactive: [1] -0.014 | [2] 0.027 | [3] 0.016 | [4] 0.005 | [5] 0.007

PPP1R8 (UniProt Q12972)
inactive: [1] 0.006 | [2] 0.017 | [3] 0.003 | [4] 0.059 | [5] -0.142

PMS1 (UniProt P54277)
UniProt P54277, sequence (P54277 whole entry, looked up): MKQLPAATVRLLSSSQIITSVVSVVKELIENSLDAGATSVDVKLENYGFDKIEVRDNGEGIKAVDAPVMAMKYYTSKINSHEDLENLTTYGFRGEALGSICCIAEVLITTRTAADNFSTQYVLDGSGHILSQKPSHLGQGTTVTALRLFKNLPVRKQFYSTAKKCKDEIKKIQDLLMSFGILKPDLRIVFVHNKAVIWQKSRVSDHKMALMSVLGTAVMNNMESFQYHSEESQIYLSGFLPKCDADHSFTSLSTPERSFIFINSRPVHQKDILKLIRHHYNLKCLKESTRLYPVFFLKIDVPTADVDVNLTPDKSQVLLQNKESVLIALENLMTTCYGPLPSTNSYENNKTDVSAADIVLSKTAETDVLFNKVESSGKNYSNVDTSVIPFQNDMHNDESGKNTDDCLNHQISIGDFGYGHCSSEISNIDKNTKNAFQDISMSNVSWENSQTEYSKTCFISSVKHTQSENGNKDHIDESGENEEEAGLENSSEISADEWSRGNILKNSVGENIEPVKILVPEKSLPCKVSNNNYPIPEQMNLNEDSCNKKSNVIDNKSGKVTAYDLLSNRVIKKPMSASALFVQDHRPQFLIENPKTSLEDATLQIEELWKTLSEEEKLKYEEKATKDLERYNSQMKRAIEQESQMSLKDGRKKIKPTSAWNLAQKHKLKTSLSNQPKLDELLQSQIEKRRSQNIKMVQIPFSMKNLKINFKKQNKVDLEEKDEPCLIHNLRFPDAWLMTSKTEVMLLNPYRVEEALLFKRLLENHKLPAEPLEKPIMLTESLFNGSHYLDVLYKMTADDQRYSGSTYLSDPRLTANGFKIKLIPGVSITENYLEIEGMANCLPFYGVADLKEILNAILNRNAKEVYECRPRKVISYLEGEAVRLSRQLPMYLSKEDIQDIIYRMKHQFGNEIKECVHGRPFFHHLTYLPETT
inactive: [1] -0.011 | [2] -0.056 | [3] 0 | [4] -0.06 | [5] -0.006

PTP4A1 (UniProt Q93096)
inactive: [1] 0.047 | [2] 0.006 | [3] 0.012 | [4] -0.01 | [5] 0.041

PIKFYVE (UniProt Q9Y2I7)
inactive: [1] -0.005 | [2] 0.007 | [3] 0.016 | [4] 0.054 | [5] -0.03

PEX2 (UniProt P28328)
UniProt P28328, sequence (P28328 whole entry, looked up): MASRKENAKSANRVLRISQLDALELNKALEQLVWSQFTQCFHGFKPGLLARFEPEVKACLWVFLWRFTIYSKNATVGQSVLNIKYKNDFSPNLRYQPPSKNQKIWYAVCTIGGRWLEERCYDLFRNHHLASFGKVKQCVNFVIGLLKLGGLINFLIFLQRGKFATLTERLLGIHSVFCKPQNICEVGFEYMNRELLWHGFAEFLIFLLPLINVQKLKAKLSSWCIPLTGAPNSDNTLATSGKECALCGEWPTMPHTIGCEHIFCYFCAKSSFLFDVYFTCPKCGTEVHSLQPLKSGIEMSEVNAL
inactive: [1] -0.243 | [2] 0.053 | [3] -0.048 | [4] 0.116 | [5] -0.365

PHC1 (UniProt P78364)
UniProt P78364, sequence (P78364 whole entry, looked up): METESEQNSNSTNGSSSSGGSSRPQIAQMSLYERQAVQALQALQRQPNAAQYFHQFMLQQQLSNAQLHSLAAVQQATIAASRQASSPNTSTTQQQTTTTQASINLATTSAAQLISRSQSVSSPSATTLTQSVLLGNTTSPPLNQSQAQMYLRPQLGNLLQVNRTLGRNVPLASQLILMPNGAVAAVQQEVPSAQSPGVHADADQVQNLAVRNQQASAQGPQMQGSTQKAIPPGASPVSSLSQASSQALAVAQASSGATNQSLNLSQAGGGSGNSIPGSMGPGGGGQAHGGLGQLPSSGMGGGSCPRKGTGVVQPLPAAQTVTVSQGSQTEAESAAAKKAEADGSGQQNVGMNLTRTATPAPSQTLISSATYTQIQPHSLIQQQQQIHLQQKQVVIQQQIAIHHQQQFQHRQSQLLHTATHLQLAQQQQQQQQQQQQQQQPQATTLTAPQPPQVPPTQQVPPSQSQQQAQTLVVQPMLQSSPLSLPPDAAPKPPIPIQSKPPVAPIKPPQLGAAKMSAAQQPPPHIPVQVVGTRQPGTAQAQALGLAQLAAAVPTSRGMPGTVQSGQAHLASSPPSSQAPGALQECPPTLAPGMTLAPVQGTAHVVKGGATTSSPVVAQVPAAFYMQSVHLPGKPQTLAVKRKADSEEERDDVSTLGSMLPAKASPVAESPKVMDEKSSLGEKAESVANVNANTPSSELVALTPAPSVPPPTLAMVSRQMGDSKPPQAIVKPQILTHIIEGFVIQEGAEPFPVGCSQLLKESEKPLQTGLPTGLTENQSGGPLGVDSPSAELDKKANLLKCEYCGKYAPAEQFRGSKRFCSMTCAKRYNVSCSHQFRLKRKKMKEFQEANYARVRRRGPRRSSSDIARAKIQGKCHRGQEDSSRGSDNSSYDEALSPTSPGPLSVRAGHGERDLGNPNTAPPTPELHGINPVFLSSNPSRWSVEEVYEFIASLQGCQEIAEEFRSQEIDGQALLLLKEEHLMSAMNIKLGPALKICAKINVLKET
inactive: [1] 0.025 | [2] 0.001 | [3] 0.041 | [4] -0.049

PREP (UniProt P48147)
inactive: [1] 0.006 | [2] 0.02 | [3] 0.013 | [4] -0.02 | [5] 0.03

PTK2 (UniProt Q05397)
inactive: [1] 0.006 | [2] -0.027 | [3] -0.003 | [4] 0.023 | [5] -0.131

PYCR2 (UniProt Q96C36)
inactive: [1] 0.007 | [2] 0.036 | [3] 0.013 | [4] 0.004 | [5] -0.054

PFAS (UniProt O15067)
UniProt O15067, sequence (O15067 whole entry, looked up): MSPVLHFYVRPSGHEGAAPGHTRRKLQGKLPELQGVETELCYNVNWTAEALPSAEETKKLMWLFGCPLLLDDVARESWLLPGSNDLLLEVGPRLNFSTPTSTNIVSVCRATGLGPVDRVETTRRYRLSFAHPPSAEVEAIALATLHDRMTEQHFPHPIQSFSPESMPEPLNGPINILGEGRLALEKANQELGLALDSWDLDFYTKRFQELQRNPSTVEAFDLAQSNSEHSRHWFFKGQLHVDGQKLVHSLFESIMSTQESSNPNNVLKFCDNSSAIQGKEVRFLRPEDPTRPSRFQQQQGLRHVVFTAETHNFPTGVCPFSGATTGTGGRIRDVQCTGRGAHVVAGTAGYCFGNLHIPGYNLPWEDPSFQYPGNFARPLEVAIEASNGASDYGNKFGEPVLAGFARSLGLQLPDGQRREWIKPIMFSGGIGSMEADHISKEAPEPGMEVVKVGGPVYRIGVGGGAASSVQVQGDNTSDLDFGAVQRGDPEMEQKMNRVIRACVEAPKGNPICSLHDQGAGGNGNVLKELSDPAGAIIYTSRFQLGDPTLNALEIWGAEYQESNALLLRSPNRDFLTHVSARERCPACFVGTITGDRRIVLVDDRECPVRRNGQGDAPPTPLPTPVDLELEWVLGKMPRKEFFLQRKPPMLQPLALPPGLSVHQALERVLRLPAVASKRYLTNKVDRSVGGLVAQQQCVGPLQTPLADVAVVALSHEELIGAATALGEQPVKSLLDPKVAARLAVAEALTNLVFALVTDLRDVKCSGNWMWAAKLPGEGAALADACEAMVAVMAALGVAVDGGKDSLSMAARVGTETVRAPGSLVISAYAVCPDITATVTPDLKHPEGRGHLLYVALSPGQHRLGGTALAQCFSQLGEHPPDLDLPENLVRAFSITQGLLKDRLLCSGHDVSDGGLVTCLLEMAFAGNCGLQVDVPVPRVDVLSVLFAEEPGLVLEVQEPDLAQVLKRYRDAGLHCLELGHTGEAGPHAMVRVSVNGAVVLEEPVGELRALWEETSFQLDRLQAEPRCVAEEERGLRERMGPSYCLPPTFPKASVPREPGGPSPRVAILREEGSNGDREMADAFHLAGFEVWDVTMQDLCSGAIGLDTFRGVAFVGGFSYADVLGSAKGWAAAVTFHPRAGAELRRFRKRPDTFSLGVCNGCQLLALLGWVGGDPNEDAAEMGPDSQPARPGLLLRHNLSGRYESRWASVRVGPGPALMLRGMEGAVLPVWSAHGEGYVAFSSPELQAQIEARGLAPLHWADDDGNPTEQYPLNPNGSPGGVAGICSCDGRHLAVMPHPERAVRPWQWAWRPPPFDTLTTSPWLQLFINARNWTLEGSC
inactive: [1] 0.007 | [2] 0.017 | [3] 0.02 | [4] 0.042 | [5] 0.023

PGGT1B (UniProt P53609)
inactive: [1] -0.055 | [2] 0.021 | [3] -0.013 | [4] -0.004 | [5] 0.064

PTGES2 (UniProt Q9H7Z7)
UniProt Q9H7Z7, sequence (Q9H7Z7 whole entry, looked up): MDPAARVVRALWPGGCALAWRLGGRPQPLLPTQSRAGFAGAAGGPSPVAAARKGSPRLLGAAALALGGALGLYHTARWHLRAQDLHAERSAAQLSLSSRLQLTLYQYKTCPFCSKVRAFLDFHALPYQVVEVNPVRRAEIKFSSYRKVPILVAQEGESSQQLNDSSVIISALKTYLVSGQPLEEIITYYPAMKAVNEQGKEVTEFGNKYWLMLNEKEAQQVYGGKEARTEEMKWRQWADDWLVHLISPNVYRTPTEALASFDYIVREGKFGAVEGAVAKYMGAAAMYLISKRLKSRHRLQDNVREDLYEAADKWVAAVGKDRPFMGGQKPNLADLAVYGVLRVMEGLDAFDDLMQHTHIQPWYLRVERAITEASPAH
inactive: [1] 0.166 | [2] -0.119 | [3] -0.101 | [4] -0.006 | [5] 0.014
